ANO1 block – inhibitors of mouse TMEM16A calcium-activated chloride channel. hit rate 1.2% among 310,000. Q8BHY3. normalized B-score (activity score, 25-100; higher = stronger inhibition) at 10 µM. HEK293 TMEM16A/YFP iodide influx fluorescence, ionomycin;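 active means ratio plate-corrected score three or more library SD toward inhibition, starting fluorescence score within five deviations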;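 further: score derived from kinetic fluorescence span divided by baseline fluorescence per well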
Target sequence (Q8BHY3 whole entry, looked up): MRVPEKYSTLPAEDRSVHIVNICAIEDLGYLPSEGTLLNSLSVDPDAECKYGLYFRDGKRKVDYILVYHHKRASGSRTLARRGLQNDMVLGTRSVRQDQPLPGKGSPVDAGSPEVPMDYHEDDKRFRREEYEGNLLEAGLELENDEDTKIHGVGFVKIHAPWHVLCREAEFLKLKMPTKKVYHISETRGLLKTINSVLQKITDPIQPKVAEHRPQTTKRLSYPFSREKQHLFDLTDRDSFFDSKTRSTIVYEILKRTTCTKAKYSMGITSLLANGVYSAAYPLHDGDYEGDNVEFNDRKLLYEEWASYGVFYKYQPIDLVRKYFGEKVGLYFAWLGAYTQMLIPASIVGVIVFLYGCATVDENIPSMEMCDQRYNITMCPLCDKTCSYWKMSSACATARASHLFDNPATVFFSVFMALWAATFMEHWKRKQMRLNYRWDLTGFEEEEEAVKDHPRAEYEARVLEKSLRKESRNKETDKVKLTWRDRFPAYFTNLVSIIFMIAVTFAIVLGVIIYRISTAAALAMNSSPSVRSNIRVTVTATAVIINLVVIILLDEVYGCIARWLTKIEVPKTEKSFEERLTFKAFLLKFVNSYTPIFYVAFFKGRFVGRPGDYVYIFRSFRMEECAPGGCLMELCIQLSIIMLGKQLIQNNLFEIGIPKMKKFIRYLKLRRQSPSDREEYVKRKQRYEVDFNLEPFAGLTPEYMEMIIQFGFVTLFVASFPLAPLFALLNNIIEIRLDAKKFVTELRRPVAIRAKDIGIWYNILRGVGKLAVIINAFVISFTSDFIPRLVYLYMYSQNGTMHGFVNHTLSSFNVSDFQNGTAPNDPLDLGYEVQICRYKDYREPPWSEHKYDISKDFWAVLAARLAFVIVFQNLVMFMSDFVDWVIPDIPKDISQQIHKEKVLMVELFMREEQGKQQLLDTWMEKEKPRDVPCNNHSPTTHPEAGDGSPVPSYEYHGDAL
TMEM16A act – activates or potentiates the mouse TMEM16A chloride channel. Q8BHY3. HEK293 TMEM16A/YFP-H148Q/I152L, iodide quench fluorescence; hits give low values. B-score at 10 µM. hit rate 0.3% among 340,000. AID 623877;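 active means fluorescence-ratio B-score plate-corrected deviation score at least 3 library SD below zero, with starting fluorescence score within 5 deviations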;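 further: channel opened by trigger with iodide after compound preincubation; score built on the fluorescence ratio of max minus min over baseline; more negative score means more quench and so TMEM16A activation or potentiation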
CHT PAM – allosterically activates the human high affinity choline transporter | B-score at 10 µM | Q9GZV3 | AID 488977 | CHT-expressing cells, membrane potential dye, choline EC20; hits give high values; LV-AA mutant CHT in HEK293 cells | hit rate 0.49% among 310,000;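 active means initial fluorescence not abnormally high and integrated response B-score, plate-corrected, over 3 SD above library mean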
CHT block – inhibits the human high affinity choline transporter; Q9GZV3; CHT-expressing cells, membrane potential dye, choline response; hits give low values; B-score at 10 µM; hit rate 0.86% among 310,000; AID 488975;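 active means B-score over 3 SD under the library average, and starting fluorescence ratio not unusually high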;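 further: choline stimulus applied at its EC90 after an EC20 pre-addition; B-score computed on integrated fluorescence ratio after choline addition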
CHT act confirm – human CHT activation, confirmatory screen | AID 504833 | hit rate 91% among 2,500 | shares compounds with CHT PAM | activation, % at 10 µM | CHT-expressing cells, membrane potential dye fluorescence (FDSS); % of choline EC20–EC90 response window; HEK293 expressing CHT LV-AA mutant; choline added at its EC20;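 active means primary screen active, with duplicate mean activation above negative control mean plus 3 SD, cut at about 11% in these data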
HEK293 MP dye – CHT activator counter-screen hit in parental HEK293 cells; AID 623908; membrane potential dye fluorescence (FDSS); measured after EC20 choline addition; hit rate 62% among 2,500; ratio readout change at 10 µM, hits read low; shares compounds with CHT PAM;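 active means duplicate-averaged ratio beyond 3 SD from buffer wells, up or down, though filed actives are nearly all decreases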
Each line names hits and unclear results; the compound was inactive in the other large screens (follow-up assays come after a bar, where shown); ! = not confirmed by another sample. Compounds with a hit are over-represented: about 2.3% of the library has one in this group of screens.

COc1ccc(-n2c(-c3ccc(Cl)cc3)c[n+]3c2CCc2ccccc2-3)cc1	CHT PAM 8.21 | CHT act confirm 86.0 | HEK293 MP dye -29.1
O=C(Nc1ccc(S(=O)(=O)Nc2nccs2)cc1)c1nn(-c2ccc(F)cc2)ccc1=O	CHT PAM 6.3 | CHT act confirm 37 | HEK293 MP dye -36
Cc1ccc(N(CCC#N)C(=O)CSc2nnc3ccccn23)cc1	none (no result: ANO1 block, CHT PAM, CHT block)
COc1cc2c(cc1OC)C(c1ccc(Cl)cc1)=NCC2	none | CHT act confirm 62.5 | HEK293 MP dye -78.9
COc1ccc(OC)c(C(=O)COC(=O)C(CCSC)NC(=O)COc2ccccc2)c1 (stereo unspecified)	none | CHT act confirm 26 | HEK293 MP dye inactive
Cc1ccnc(Nc2nc(-c3ccc(Cl)cc3)cs2)c1	none
CCOc1ccc(S(=O)(=O)N(C)CC(=O)N2CCCC2)cc1	none
COc1ccc(N(C)C(=O)c2oc(=O)c3ccccc3c2-c2ccccc2)c(OC)c1	CHT PAM 6.3 | CHT act confirm 33 | HEK293 MP dye inactive
Cc1ccc2c(c1)nc(NCCCO)n2C	none | CHT act confirm 19 | HEK293 MP dye -41
Nc1cc(=O)[nH]c(SC/C=C/c2ccccc2)n1	none
CCOC(=O)C1CCN(C(=O)CCc2nnc3ccc(N4CCN(C)CC4)nn23)CC1	CHT PAM 8.1 | CHT act confirm 73 | HEK293 MP dye -72
CCCCCCCCCCOC(=O)Cn1c(COc2ccc(OC)cc2)[n+](C)c2ccccc21	ANO1 block 25!, CHT PAM 13.4 | CHT act confirm 27.8 | HEK293 MP dye -42.1
COc1ccc(C(CC(=O)N2CCOCC2)c2c(OC)cc(OC)c3c(-c4ccccc4)cc(=O)oc23)cc1 (stereo unspecified)	none
Cc1ccc(N2C(=O)C3C4CC(=O)C(c5ccccc54)C3C2=O)cc1C (stereo unspecified)	none
Cc1c(C(C)C)c(=O)n(-c2ccc(S(=O)(=O)NC3CCCCC3)cc2)n1C	none
Cn1cnc2c(N3CCCCC3)nccc21	CHT PAM 8.69 | CHT act confirm 70.8 | HEK293 MP dye -64.5
Cc1cc(Oc2ccc(C)c(Cl)c2)nc(SCC(=O)c2ccccc2)n1	CHT PAM 7.2 | CHT act confirm 56 | HEK293 MP dye inactive
COCCNc1cc(C)nc2c3c(C)cc(C)nc3nn12	none | CHT act confirm 55 | HEK293 MP dye -65
Cc1nc(N)sc1-c1csc(N(C)c2ccc(O)cc2)n1	none
COc1ccc(OC)c(C2C(C(=O)c3cc4ccccc4o3)=C(O)C(=O)N2c2cc(C)on2)c1 (stereo unspecified)	none | CHT act confirm 10.6 | HEK293 MP dye inactive
COc1ccc(C(=O)c2c3ccc(C(F)(F)F)cc3[n+]([O-])n2CCCC(N)=O)cc1	none
CC(C)(C)C(=O)NC(=S)NNC(=O)c1ccncc1	none
CC(C)CN=CC1=C(O)c2ccccc2C1=O	none
Nn1cnnc1SCC(=O)Nc1ccc2c(c1)OCO2	none
COc1ccc2c(c1)c1ncn(CCCN3CCOCC3)c(=O)c1n2C	none | CHT act confirm 44 | HEK293 MP dye -39
COc1ccccc1NC(=O)c1ccc(Cl)c(S(=O)(=O)NCc2ccco2)c1	none (no result: ANO1 block, CHT PAM, CHT block)
CCCCn1c(N2CCC(Cc3ccccc3)CC2)nc2c1c(=O)[nH]c(=O)n2C	none | CHT act confirm 18.5 | HEK293 MP dye inactive
CCOc1cc2c(C#N)c(N3CCNCC3)nc(N)c2c(N)n1	CHT PAM 6.5 | CHT act confirm 45 | HEK293 MP dye -53
O=C(NCCOc1ccccc1)c1cc([N+](=O)[O-])ccc1N1CCOCC1	none (no result: ANO1 block, CHT PAM, CHT block)
O=c1oc2ccccc2cc1-c1nc2ccccc2o1	none
O=S(=O)(c1ccc(NC(=S)NCCC(c2ccccc2)c2ccccc2)cc1)N1CCOCC1	none
COc1ccc(CNC(=O)[C@@H](NC(=O)C2CCN(C(=O)[C@@H]3CCCN3C(=O)OC(C)(C)C)CC2)C(C)C)cc1	none
O=C(NCC(c1ccco1)N1CCCC1)c1ccccc1Sc1ccc(C(F)(F)F)cc1[N+](=O)[O-] (stereo unspecified)	none | CHT act confirm 26.2 | HEK293 MP dye inactive
CCc1ccccc1NC(=O)c1ccc(-c2csc(C)n2)cc1	none | CHT act confirm inactive | HEK293 MP dye inactive
COc1ccc(N2CCN(C(c3cc(OC)ccc3OC)c3nnnn3Cc3ccco3)CC2)cc1 (stereo unspecified)	CHT PAM 7.4 | CHT act confirm 21 | HEK293 MP dye inactive
O=C(OCC(=O)N1CCc2ccccc2C1)c1ccc(O)cc1	none (no result: ANO1 block, CHT PAM, CHT block)
CCOC(=O)c1c(NC(=O)CSc2nnc(-c3ccco3)o2)sc(C)c1C	none
O=C(COC(=O)c1ccccc1)NCc1ccco1	none
CCC(CC)COC(=O)C(C#N)c1nc2ccccc2nc1N1CCN(CC)CC1 (stereo unspecified)	none | CHT act confirm 32.4 | HEK293 MP dye -36.6
CCOC(=O)C1(Cc2cccc(OC)c2)CCN(Cc2cccc3cnccc23)CC1	none | CHT act confirm 22 | HEK293 MP dye inactive
Cn1c(NCCCO)nc2ccccc21	none
Cc1ccc(NC(=O)CSCC(=O)Nc2nnc(C3CC3)s2)cc1	none
CCOc1ccc(C(C(=O)NC2CCCC2)N(Cc2ccccc2)C(=O)c2nsc(Cl)c2Cl)cc1 (stereo unspecified)	none | CHT act confirm inactive | HEK293 MP dye inactive
O=C(CSc1ccc([N+](=O)[O-])cc1)NCC1CCCCC1	none
CCOc1ccc(N=Nc2c(=O)[nH]n3c(C)cc(C)nc23)cc1	none | CHT act confirm 42 | HEK293 MP dye -49
CN(C)CCN(Cc1ccccc1)S(=O)(=O)c1ccc2c(c1)n(C)c(=O)c(=O)n2C	CHT PAM 12 | CHT act confirm 74 | HEK293 MP dye -81
Cc1cc2[nH]c(=O)c(=O)[nH]c2cc1S(=O)(=O)Nc1ccccc1F	CHT PAM 7.7 | CHT act confirm inactive | HEK293 MP dye inactive
O=[N+]([O-])c1ccc(OC/C=C2\Oc3ccc([N+](=O)[O-])cc3C2N2CCOCC2)cc1 (stereo unspecified)	CHT PAM 7.46 | CHT act confirm 30.1 | HEK293 MP dye inactive
COc1cccc(/C=C/C(=O)OCC(=O)N2c3ccccc3NC(=O)C2(C)C)c1	none
Clc1ccc(-c2c[n+]3c(n2-c2ccccc2)SCC3)cc1	none | CHT act confirm 43 | HEK293 MP dye -28
Cc1cc(OCC(=O)OCC(=O)N(C)C2CCS(=O)(=O)C2)ccc1Cl (stereo unspecified)	none (no result: ANO1 block, CHT PAM, CHT block)
CS(=O)(=O)Nc1cccc(C2=NN(S(=O)(=O)c3ccccc3)C(c3ccco3)C2)c1 (stereo unspecified)	none | CHT act confirm 25.6 | HEK293 MP dye inactive

High-throughput results as filed in PubChem.
